Bioassay records as filed in PubChem BioAssay.
A selection: hits, their analogues and other compounds. The true share with any hit is near 2.2%.
IEC-6 tox – cytotoxicity in IEC-6 intestinal epithelial cells, primary screen, cytotoxicity control for KLF5 inhibitor project, cell-based, luminescence; IEC-6 cytotoxicity, luminescence viability; inhibition, % at 5 µM; 290,000 compounds, 0.78% hits; AID 1825, 2009; in the data active = inhibition above about 22%;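 also: 0% = plate median of test compound wells and 100% = cytotoxic reference compound wells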
BaF3 tox – parental Ba/F3 cell viability inhibition, counter-screen for JAK2V617F inhibitor project, murine pro-B, CellTiter-Glo luminescence | CellTiter-Glo ATP luminescence | AID 1486, 2009 | 220,000 compounds, 1.1% hits | inhibition, % at 5.6 µM;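 active = inhibition above a per-campaign cutoff, the mean inhibition of all tested compounds plus 3 SD, cut at about 27% in these data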;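 also: 0% = DMSO wells and 100% = JAK Inhibitor I control wells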
KLF5 inhibitor – KLF5 expression inhibitors, primary screen, DLD-1 cells, luminescence; DLD-1 KLF5 promoter-luciferase reporter; inhibition, % at 5 µM; 290,000 compounds, 0.23% hits; AID 1700, 2009;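 active = inhibition above a per-plate limit of that plate's mean compound inhibition plus 3 SD, cut at about 60% in these data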;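 also: 0% = DMSO wells and 100% = LY294002 at 200 µM; higher means less KLF5 promoter-driven luciferase light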
APP 5UTR inh – inhibitors of APP translation via 5'UTR reporter, primary screen, APP 5'UTR luciferase, SH-SY5Y cells; 190,000 compounds, 0.82% hits; inhibition, % at 2 µM; SH-SY5Y APP 5'UTR-luciferase reporter, luminescence; AID 1285, 2008;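 active = inhibition above a set limit, derived from the sample mean plus 3 SD, cut at about 45% in these data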
aSyn UTR inh – MLPCN primary screen, SNCA 5' untranslated region. alpha-synuclein 5'UTR reporter, inhibitor activity. inhibition, % (tested at 7.5 µM). 300,000 compounds, 0.82% hits. AID 1813, 2009; in the data active = inhibition above about 60%;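 also: H4 neuroglioblastoma cells stably carrying SNCA 5'UTR luciferase fusion; 0% = DMSO wells and 100% = positive control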
Ba/F3 V617F tox – reduced viability of JAK2V617F-dependent Ba/F3 cells, primary screen, JAK2V617F inhibitor project, cell-based, Ba/F3 EpoR-JAK2V617F, luminescence; ATP luminescence; inhibition, % at 5.6 µM; 220,000 compounds, 1.1% hits; AID 1446, 2008;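 active = inhibition above the campaign mean plus 3 SD over all tested compounds, cut at about 24% in these data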;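 also: cytokine-independent growth of Ba/F3 cells driven by EpoR plus mutant JAK2; 0% = DMSO-treated cells and 100% = JAK inhibitor I control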
The depositor's hits bear a star.

What do the screens show for `O=C(N1CCCCC1)N1CCN(C(=O)N(c2ccccc2)c2ccccc2)CC1`?
IEC-6 tox: 3.0; BaF3 tox: 8.3; KLF5 inhibitor: -28.0; APP 5UTR inh: 6.2; aSyn UTR inh: 1.3; Ba/F3 V617F tox: 1.1

What do the screens show for `COc1ccc(-c2cn(-c3ccc(SC(F)F)cc3)c3[n+]2CCC3)cc1OC`?
IEC-6 tox: -2.7; BaF3 tox: 2.8; KLF5 inhibitor: -20.8; APP 5UTR inh: 7.7; aSyn UTR inh: 0.7; Ba/F3 V617F tox: -3.5

How did Cc1ccc(NC(=O)CN2C(=O)C3C4C=CC(C4)C3C2=O)cc1S(=O)(=O)N(C)C (configuration not stated) do in these assays?
IEC-6 tox: 1.8; BaF3 tox: 2.5; KLF5 inhibitor: 40.2; APP 5UTR inh: 54.9*; aSyn UTR inh: 17.7; Ba/F3 V617F tox: -0.7

Results for CCOc1ccc2c(c1)[N+](C)(C)C(C)(C)C=C2C ?
IEC-6 tox: 5.2; BaF3 tox: 60.5*; KLF5 inhibitor: -29.7; APP 5UTR inh: 21.3; aSyn UTR inh: -16.9; Ba/F3 V617F tox: 54.1*

Results for CCc1ccc2oc(C(=O)N3CCN(c4ccc(OC)cc4)CC3)cc(=O)c2c1 ?
IEC-6 tox: 4.5; KLF5 inhibitor: -17.7; aSyn UTR inh: -5.4

What do the screens show for `Cc1cccc(NC(=O)C(C)n2cc([N+](=O)[O-])cn2)n1` (configuration not stated)?
IEC-6 tox: -4.1; BaF3 tox: 2.9; KLF5 inhibitor: 3.8; APP 5UTR inh: 15.5; aSyn UTR inh: -1.6; Ba/F3 V617F tox: -2.4

Results for COc1ccc(-n2cc(-c3ccccc3)nc2SC)cc1 ?
IEC-6 tox: -5.4; BaF3 tox: 7.2; KLF5 inhibitor: -46.6; APP 5UTR inh: -75.7; aSyn UTR inh: -121.3; Ba/F3 V617F tox: 0.1

Results for NS(=O)(=O)c1ccc(NC(=O)CN2C(=O)C3C4C=CC(C4)C3C2=O)cc1 (configuration not stated) ?
IEC-6 tox: 2.0; BaF3 tox: 2.8; KLF5 inhibitor: -20.5; APP 5UTR inh: -4.8; aSyn UTR inh: -3.4; Ba/F3 V617F tox: 1.6

How did Cc1ccc(S(=O)(=O)n2nc(-c3ccc(Cl)cc3)nc2NCc2ccco2)cc1 do in these assays?
IEC-6 tox: -3.2; BaF3 tox: 1.6; KLF5 inhibitor: 15.9; APP 5UTR inh: -12.2; aSyn UTR inh: -95.9; Ba/F3 V617F tox: 0.9

Results for OCCCNc1cc(-c2ccnc(Nc3cccc(Cl)c3)n2)ccn1 ?
aSyn UTR inh: 109.7*

How did CCCCCn1ccc(=N)cc1 do in these assays?
IEC-6 tox: -4.7; BaF3 tox: 62.2*; KLF5 inhibitor: -15.3; APP 5UTR inh: 7.0; aSyn UTR inh: 18.5; Ba/F3 V617F tox: 67.4*

How did COC(=O)C1=C(C)NC(C)=C(C(=O)OCC(C)C)C1c1ccccc1[N+](=O)[O-] (configuration not stated) do in these assays?
aSyn UTR inh: 70.5*

How did CC1CCN(c2ccc(-c3ccc(NC(=O)C(F)(F)F)cc3)nn2)CC1 do in these assays?
IEC-6 tox: 11.3; KLF5 inhibitor: 39.8; aSyn UTR inh: 71.0*

How did Cc1cc(SCC(=O)N/N=C/c2ccc(O)cc2O)c(C)cc1Br do in these assays?
IEC-6 tox: 5.1; BaF3 tox: 3.4; KLF5 inhibitor: 37.7; APP 5UTR inh: 49.1*; aSyn UTR inh: 78.3*; Ba/F3 V617F tox: 0.9

What do the screens show for `O=C(NC(Nc1ncc(S(=O)(=O)c2ccc([N+](=O)[O-])cc2)s1)(C(F)(F)F)C(F)(F)F)c1ccc(Cl)cc1`?
IEC-6 tox: -4.3; BaF3 tox: 3.7; KLF5 inhibitor: 10.8; APP 5UTR inh: -11.6; aSyn UTR inh: 72.8*; Ba/F3 V617F tox: 0.1

How did COc1ccccc1C(=O)NC(=S)/C=C1/N(C)c2ccccc2C1(C)C do in these assays?
IEC-6 tox: -1.8; BaF3 tox: 37.1*; KLF5 inhibitor: -26.1; APP 5UTR inh: 2.9; aSyn UTR inh: -10.6; Ba/F3 V617F tox: 37.2*

What do the screens show for `O=[N+]([O-])c1cc(Cl)c2cccnc2c1O`?
IEC-6 tox: -3.7; BaF3 tox: 5.8; KLF5 inhibitor: 1.7; APP 5UTR inh: 8.1; aSyn UTR inh: 0.7; Ba/F3 V617F tox: 0.3

How did Cc1c(C(=O)C(=O)N2c3ccccc3CC2C)c2ccccc2n1C (configuration not stated) do in these assays?
IEC-6 tox: 9.1; BaF3 tox: 8.0; KLF5 inhibitor: 3.6; APP 5UTR inh: -7.4; aSyn UTR inh: -8.0; Ba/F3 V617F tox: 2.6

What do the screens show for `O=C(O)c1c(-c2ccc(Cl)cc2)cn2ccccc12`?
IEC-6 tox: 1.3; BaF3 tox: 53.2*; KLF5 inhibitor: -5.1; APP 5UTR inh: -15.8; aSyn UTR inh: -166.6; Ba/F3 V617F tox: -2.8

Results for C/C(=N\Nc1ccc(C(F)(F)F)cn1)c1ccncc1 ?
IEC-6 tox: 5.3; BaF3 tox: 1.8; KLF5 inhibitor: -56.2; APP 5UTR inh: -30.2; aSyn UTR inh: -148.1; Ba/F3 V617F tox: -1.4
